AmpC no deterg: inhibitors of E. coli AmpC beta-lactamase without detergent | P00811 | AmpC nitrocefin hydrolysis, absorbance 480 nm, 0.0001% Triton | Potency, µM (doses to about 57.1 µM), most hits filed as inhibitors | actives 0.52% (n = 330,000); further: nearly all actives have a fitted effect of over 20% in size
Target sequence (P00811 whole entry, looked up): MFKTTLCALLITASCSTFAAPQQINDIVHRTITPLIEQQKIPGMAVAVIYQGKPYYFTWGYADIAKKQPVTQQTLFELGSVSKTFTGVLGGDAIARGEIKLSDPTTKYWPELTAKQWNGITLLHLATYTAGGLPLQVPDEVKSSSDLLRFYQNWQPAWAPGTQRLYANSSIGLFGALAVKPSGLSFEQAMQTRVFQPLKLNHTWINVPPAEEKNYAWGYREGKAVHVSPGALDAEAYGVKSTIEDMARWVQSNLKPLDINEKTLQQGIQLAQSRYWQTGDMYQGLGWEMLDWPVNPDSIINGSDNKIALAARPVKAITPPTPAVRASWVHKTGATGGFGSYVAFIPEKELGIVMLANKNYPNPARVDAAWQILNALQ
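20 mM phosphate pH 7.0 + 0.01% (detergent screen) or 0.0001% Triton X-100; 5.3 nM AmpC reagent; cpd preinc 15 min RT; nitrocefin (800 uM stock) to start; A480 q20 s × 4 min; Activity was normalised to no-enzyme and no-compound control wells.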
AmpC inh detg: blocks E. coli AmpC beta-lactamase in detergent assay | AID 485294 | Potency, µM (doses to about 114 µM), usual class: inhibitors | AmpC hydrolysis of nitrocefin, absorbance 480 nm, 0.01% Triton | actives 0.041% (n = 370,000); further: nearly all actives have a fitted effect of over 25% in size
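AmpC (5.3 nM in the dispensed reagent) in 20 mM phosphate pH 7.0 with 0.01% (detergent screen) or 0.0001% Triton X-100 was preincubated with compounds for 15 min at room temperature. Nitrocefin was then added from an 800 uM solution, and hydrolysis was followed at 480 nm.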
Sm TGR inh: inhibitors of Schistosoma mansoni thioredoxin glutathione reductase; purified TGR, DTNB reduction, TNB absorbance 405 nm; Potency, µM (top dose mostly 114 µM), actives largely listed as inhibitors; actives 3% (n = 360,000); AID 485364; further: nearly all actives have a fitted effect of over 60% in size
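First, TGR (20 nM dispensed) and NADPH were mixed with compound. Second, a 15 min room-temperature incubation followed. Third, further NADPH and then DTNB were added to start the reaction. Finally, TNB absorbance was monitored kinetically.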
FMDV antiviral: foot and mouth disease virus antiviral activity. FMDV antiviral cell-based qHTS. Potency, µM (titrated, usually from 57.9 µM), most hits filed as inhibitors. actives 1.2% (n = 410,000); calls by dose curve; tested in HEK293T cells; further: read-out not given here; nearly all actives have a fitted effect of over 45% in size
AMA1-RON2 inh: inhibitors of Plasmodium falciparum AMA1-RON2 interaction; actives 0.2% (n = 360,000); Potency, µM (highest dose often 58.2 µM), hits mostly inhibitors; AlphaScreen AMA1-biotinylated RON2 peptide binding; AID 720542; further: nearly all actives have a fitted effect of over 45% in size
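AMA1 (3D7) with his tag at 25 nM final met compounds first, then biotinylated RON2 peptide at 25 nM; detection used donor plus acceptor beads, 10 µg/mL apiece, read by AlphaScreen after 30 min at room temperature.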
Of the large screens only hits and unclear results are named; the others gave an inactive call. Hits are enriched below; roughly 4.1% of the tested compounds scored in any of these assays. Unless noted, the call rests on the fitted dose curve; in most records, active means well fitted curve in the direction sought with a large enough effect; inconclusive means small, poorly fitted or top-dose-only effect, or another doubt; inactive means no such curve, though single readings can be large; an effect the other way counts as inactive or inconclusive.

O=C(NC(=S)Nc1ccc(Cl)c(C(=O)O)c1)c1ccco1	Sm TGR inh 44.7µM
CC(=O)O[C@@H]1C[C@@]2(C)C(c3ccoc3)C[C@H]3O[C@]32[C@]2(C)C(=O)C(O)=C3C(C)(C)C(=O)C=C[C@]3(C)C12 (some centres undefined)	FMDV antiviral 25.1µM (no result: AmpC no deterg, AmpC inh detg, Sm TGR inh, AMA1-RON2 inh)
COc1ccc(/C(O)=C2\C(=O)C(=O)N(Cc3ccco3)C2c2cc(OC)ccc2OC)cc1 (centres undefined)	none (no result: FMDV antiviral)
CCCCNC(=O)c1cnn2c(C)c(Cc3c(F)cccc3Cl)c(C)nc12	none (no result: AmpC no deterg, AMA1-RON2 inh)
CCOC(=O)c1ccc(NC(=O)c2ccc(C)c(S(=O)(=O)N3CCOCC3)c2)cc1	FMDV antiviral 14µM
COc1cc(OC)cc(-c2nc3nc(C)c(CCC(=O)Nc4cc(C)cc(C)c4)c(C)n3n2)c1	AmpC inh detg inconclusive (no result: AmpC no deterg, AMA1-RON2 inh)
O=C(NNS(=O)(=O)c1ccccc1F)c1cc(-c2ccccc2)n[nH]1	none
S=C(Nc1ccc(N2CCOCC2)cc1)Nc1ccc2snnc2c1	Sm TGR inh 35.5µM
O=C(O)c1ccc(N=Nc2c(O)ccc3ncccc23)cc1	FMDV antiviral 5.6µM, AMA1-RON2 inh 6.3µM
CCOC(=O)c1c(C)[nH]c(CCC(=O)Nc2ccc(N(CC)CC)cc2C)c1C	none (no result: AmpC no deterg, AMA1-RON2 inh)
O=C(Nc1ccncc1)C1COc2ccccc2O1 (centres undefined)	none
CCc1cccc(NC(=O)Cn2c(=O)n(CC3CCC(C(=O)NCCc4ccccc4)CC3)c(=O)c3ccccc32)c1 (centres undefined)	none (no result: AmpC no deterg, AMA1-RON2 inh)
COc1ccc(C(=O)NC(=S)NCc2ccccc2)cc1OC	none (no result: Sm TGR inh)
COc1cccc(OCc2nc3ccccc3n2CCOc2ccccc2)c1	none (no result: AmpC no deterg, AMA1-RON2 inh)
Cn1nc(C(=O)Nc2cccc(Cl)c2)cc1C(=O)Nc1cccc(Cl)c1	AmpC no deterg 16µM
Cc1ccc(NC(=O)c2ccc(NCCCN3CCOCC3)c([N+](=O)[O-])c2)cc1Cl	AmpC inh detg inconclusive, FMDV antiviral 32µM
CCN1CCC(N[C@H]2C[C@@H](C(=O)NC)N(Cc3cccc4ccccc34)C2)CC1	none (no result: AmpC no deterg, AmpC inh detg, Sm TGR inh, AMA1-RON2 inh)
CC(=O)c1c(C)oc2ccc(N(C(C)=O)S(=O)(=O)c3ccc(Cl)c([N+](=O)[O-])c3)cc12	Sm TGR inh 2.2µM, FMDV antiviral 35µM
Cc1nc(N2CCOCC2)c2c(C(=O)NCCc3ccccc3)c(C)oc2n1	none (no result: AmpC no deterg, AMA1-RON2 inh)
COC(=O)/C(=C1/OC(=O)C(c2ccccc2)=C1O)c1ccccc1	none (no result: AmpC no deterg, AmpC inh detg, Sm TGR inh, AMA1-RON2 inh)
COc1ccc2c(c1)-c1c(sn(-c3ccccc3)c1=S)C(C)(C)N2	FMDV antiviral inconclusive, AMA1-RON2 inh 13µM
Cn1c(Cc2csc(N)n2)nnc1SCC(=O)NC1CCCCC1	AmpC inh detg inconclusive, Sm TGR inh 40µM
OC(c1cccnc1)c1ccc2c(c1)CN(Cc1cn(-c3ccccc3)nc1-c1ccccc1)CCO2 (centres undefined)	none (no result: AmpC no deterg, AmpC inh detg, Sm TGR inh, AMA1-RON2 inh)
COc1ccc(C)cc1Cn1c(S(C)(=O)=O)nc2ccccc21	AmpC no deterg inconclusive, Sm TGR inh 39.8µM (no result: FMDV antiviral)
COc1ccc(CNC(=O)c2nc(S(=O)(=O)Cc3ccccc3)ncc2Cl)cc1	AmpC inh detg inconclusive, Sm TGR inh 2.5µM, FMDV antiviral 22µM
O=C(CN1CCCCC1)c1ccccc1Cl	none
N#CCCCN1C(=O)C(O)(CC(=O)c2ccc3c(c2)OCCO3)c2ccccc21 (centres undefined)	AmpC inh detg inconclusive
O=C(O)CN1C(=O)/C(=C\C(Br)=C\c2ccccc2)SC1=S	Sm TGR inh 20µM
COc1ccc(OC)c(NC(=O)c2cccc(N3C(=O)C4C5CCC(C5)C4C3=O)c2)c1 (centres undefined)	FMDV antiviral 20µM
O=C1/C(=C/N(C(=O)c2ccco2)c2ccc(Br)cc2)Sc2ccccc21	AmpC inh detg inconclusive, Sm TGR inh 13µM, FMDV antiviral 11µM
O=C(C[n+]1ccccc1)N/N=C/c1ccc(C(=O)O)cc1	none
CC1CCN(CC(=O)Nc2cccc([N+](=O)[O-])c2)CC1	none
O=C(NCC(c1ccco1)S(=O)(=O)c1cccs1)c1ccccc1F (centres undefined)	Sm TGR inh 11.2µM (no result: AmpC no deterg, AMA1-RON2 inh)
Cc1cccc(C)c1N1C(=O)C2ON(c3ccccc3)C(c3ccncc3)C2C1=O (centres undefined)	none
COc1ccc(CNC(=O)c2ccc3c(c2)CCN3S(=O)(=O)c2ccc(Cl)cc2)cc1	none (no result: AmpC no deterg, AMA1-RON2 inh)
O=C(N/N=C/c1cc(Cl)cc([N+](=O)[O-])c1O)NC12CC3CC(CC(C3)C1)C2	FMDV antiviral 22µM
CCOC(=O)/C(C#N)=C/c1cc2ccccc2nc1N1CCOCC1	AmpC inh detg inconclusive
CCOc1ccc(CCNC(=O)c2cnc3c(-c4ccc(F)cc4)c(C)nn3c2C)cc1OCC	none (no result: AmpC no deterg, AMA1-RON2 inh)

Assay outcomes deposited in PubChem by National Center for Advancing Translational Sciences (NCATS).
